About 14,000 (4.5%) of roughly 310,000 compounds showed an effect of 50% or more. Effects have a minus sign here. The list comes from a sample in which strong results are over-represented; it also holds similar structures and randomly drawn compounds.
These compounds were tested against human ether-à-go-go-related gene (hERG) potassium channel (human, UniProt Q12809) (assay: primary screen, population patch clamp on CHO cells stably expressing hERG; higher = less effect of the substance).
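Note: peak tail current of the secondary pulse compared with the same well before compound.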

Sequence of human ether-à-go-go-related gene (hERG) potassium channel (Q12809 whole entry, looked up): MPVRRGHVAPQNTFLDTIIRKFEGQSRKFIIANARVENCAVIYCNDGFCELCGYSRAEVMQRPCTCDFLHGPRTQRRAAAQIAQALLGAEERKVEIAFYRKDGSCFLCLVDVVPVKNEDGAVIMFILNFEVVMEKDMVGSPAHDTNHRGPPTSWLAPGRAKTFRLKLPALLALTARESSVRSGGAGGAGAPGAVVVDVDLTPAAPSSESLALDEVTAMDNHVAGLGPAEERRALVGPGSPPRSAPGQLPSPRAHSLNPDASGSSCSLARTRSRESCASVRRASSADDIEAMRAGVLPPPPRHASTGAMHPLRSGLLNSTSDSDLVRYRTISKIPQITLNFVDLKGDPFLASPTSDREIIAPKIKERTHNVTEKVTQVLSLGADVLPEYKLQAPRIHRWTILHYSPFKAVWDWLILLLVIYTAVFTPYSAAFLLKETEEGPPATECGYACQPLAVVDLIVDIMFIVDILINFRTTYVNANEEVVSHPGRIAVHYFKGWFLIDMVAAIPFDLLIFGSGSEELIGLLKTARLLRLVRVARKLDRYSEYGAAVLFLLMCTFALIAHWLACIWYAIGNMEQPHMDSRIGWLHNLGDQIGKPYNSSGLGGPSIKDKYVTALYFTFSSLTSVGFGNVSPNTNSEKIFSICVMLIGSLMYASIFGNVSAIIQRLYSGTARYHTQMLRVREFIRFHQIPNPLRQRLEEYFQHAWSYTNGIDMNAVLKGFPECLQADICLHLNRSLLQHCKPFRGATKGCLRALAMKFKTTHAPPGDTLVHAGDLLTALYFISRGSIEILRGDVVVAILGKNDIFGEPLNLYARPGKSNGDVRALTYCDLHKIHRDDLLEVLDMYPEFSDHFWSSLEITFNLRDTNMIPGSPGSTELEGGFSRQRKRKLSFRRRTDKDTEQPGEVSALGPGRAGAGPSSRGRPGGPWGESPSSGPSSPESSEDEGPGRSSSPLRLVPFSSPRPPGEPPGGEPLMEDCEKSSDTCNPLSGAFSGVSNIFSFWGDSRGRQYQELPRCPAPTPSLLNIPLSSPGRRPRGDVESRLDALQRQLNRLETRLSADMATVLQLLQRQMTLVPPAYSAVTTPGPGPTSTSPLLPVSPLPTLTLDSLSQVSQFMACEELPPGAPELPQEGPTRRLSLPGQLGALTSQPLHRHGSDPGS

SMILES | hERG current change (%, negative = inhibition) at 10uM [%]
Cc1ccc(S(=O)(=O)N(C)c2ccc(OCC(=O)Nc3nc(-c4ccccc4)cs3)cc2)cc1 | 14.3
CN(CC1CCN(CCc2cccc(C(F)(F)F)c2)CC1)C(=O)c1ccc(F)cc1F | -69.9
O=S(=O)(Cc1noc(-c2ccc(Cl)cc2)n1)Cc1ccco1 | -4.77
O=C(/C=C/c1ccccc1[N+](=O)[O-])OCC(=O)N1CCCC1 | 12
COc1ccc(CN(C)C(=O)C(Cc2ccccc2)NC(=O)c2ccccc2)c(OC)c1 (centres unmarked) | -13.5
CC(C)(C)c1ccccc1OCCOCCN1CCCCCC1.O=C(O)C(=O)O | -39.1
CCCC(c1nnnn1C(C)(C)CC)N1CCN(C2CCCC2)CC1.Cl (centres unmarked) | -35.3
Br.COc1ccccc1OCC(=O)NN1Cc2ccccc2C1=N | 1.99
O=C(CN1CCN(C/C=C/c2ccccc2)CC1)Nc1ccc(F)cc1F | -78.1
CCc1nc2c(c(=O)c3ccccc3n2C)c(=O)n1CCc1ccc(OC)cc1 | -74.9
COc1ccc(CN(C)C2CCCCC2)cc1 | -25.1
C=CCNCCCOc1ccc(Cl)cc1Br.O=C(O)C(=O)O | -42.6
CCC(C)NC(=O)COC(=O)c1cccnc1Nc1ccccc1F (centres unmarked) | 8.21
Cc1cccc(OCC(=O)N2CCC3(CC2)CC(=O)c2ccccc2O3)c1 | -54.7
COC(=O)c1cc(S(=O)(=O)NCC2CCN(Cc3cccc(Cl)c3)CC2)c[nH]1 | -41.9
CCOc1ccccc1CNCCc1ccc2c(c1)OCO2.Cl | -32.8
CCOc1ccc(-n2cc(C(=O)N3CCN(C)CC3)c3cc(OC)c(OC)cc3c2=O)cc1 | 4.98
COCCCN1C2=C(C(=O)CC(C)(C)C2)C(c2ccc(O)c(OC)c2)C2=C1CC(C)(C)CC2=O | 11.2
Fc1ccc(-c2oncc2-c2nnnn2-c2ccccc2)cc1F | -15.4
COc1ccc(CCN2CCCC(CN(C)Cc3cc(OC)ccc3OC)C2)cc1 (centres unmarked) | -69.1
Cc1ccc(C(c2sc3nc(C)nn3c2O)N2CCN(c3ccccc3)CC2)cc1 (centres unmarked) | -5.32
COCCNc1ccc(S(=O)(=O)N2CCCC2)cn1 | 13.2

SMILES | hERG current change (%, negative = inhibition) at 10uM [%]
CCc1nn(CC(=O)NCCC2=CCCCC2)c(=O)c2cc3cc(F)ccc3n12 | 15.7
O=c1c(C=NCCCO)c(-c2ccccc2)[nH]n1-c1nc2ccccc2s1 | -72.6
CCOC(=O)N1CC(=O)Nc2ccc(Br)cc2C1c1ccccc1 (centres unmarked) | -24.4
Cc1ccc(-c2cc(=O)c3ccccc3[nH]2)cc1 | 13.6
COc1ccc(N(CC(=O)NCc2cccnc2)S(=O)(=O)c2c(C)nn(C)c2C)cc1 | 3.1
N#Cc1cccc(S(=O)(=O)NCC(=O)NCc2ccc3c(c2)OCO3)c1 | 5.51
CCOC(=O)c1n[nH]n(-c2cc(Cl)cc(Cl)c2)c1=O | 25.7
CCN(CC)CCSc1nc(O)c(Cc2ccccc2)c(=O)n1-c1ccccc1.Cl | 15.8
O=C(CNC(=O)c1ccccc1)N/N=C/C=C/c1ccccc1 | -1.96
CC1CCN(CC(=O)n2c3c(c4ccccc42)CCCC3)CC1.Cl | 0.546
CCOC(=O)c1c(C)[nH]c(C)c1S(=O)(=O)NCC1CCN(Cc2ccc(C)cc2)CC1 | -60.2
O=C(Cn1nnc(-c2ccccc2NC(=O)c2ccco2)n1)Nc1ccccc1 | 16.1
CCCCC(c1nnnn1C1CCCC1)N1CCN(C2CCCC2)CC1.Cl (centres unmarked) | -85.6
Cc1cc(C)c(C(=O)N2CCCC(Nc3ccc(F)cc3)C2)o1 (centres unmarked) | 9.39
CCOc1ccc(-c2nc(C#N)c(N3CCN(CC)CC3)o2)cc1 | -47.3
O=C(CSc1ccccn1)Nc1ccc2c(c1)oc1ccccc12 | 12.8
COc1ccccc1NC(=O)C1CCCN(S(=O)(=O)c2ccc(-n3cnnn3)cc2)C1 (centres unmarked) | -46.8
O=C(COc1ccc(Br)cc1CO)Nc1ccc(F)cc1 | -32.8
CC(=O)c1ccccc1OCC(O)CN1CCN(C(c2ccccc2)c2ccccc2)CC1 (centres unmarked) | -66.7
Cn1c(SCC(=O)NC2CCCCC2)nnc1-c1ccncc1 | 13.2
OC1C2(Cc3ccccc3)CN3CCN(C2)CC1(Cc1ccccc1)C3 (centres unmarked) | -1.47
Cc1ccc(C(=O)C[n+]2cccc3ccccc32)cc1.[Br-] | -9.35

Source: paper PMC4336329 (PLoS ONE, 2015)
